Experimental data from ChEMBL document CHEMBL3988442, “University of Dundee, Small-Polar-MMV Screening Library” (2021).
In all, about 48,000 compounds went through this assay and about 13,000 (27%) showed an effect of 50% or more. This is one part of the list.

What follows are compounds tested on Wolbachia pipientis (assay: Anti-Wolbachia Cell-Based Screen). Conditions: 5 µM.
Assay type: functional
Parameters: scale not given: in the data most compounds retested in dose-response had high values

SMILES	Percent Effect [%]
CC(NC(=O)c1cc2n(n1)CCCN(C)C2)c1cn2ccsc2n1 (stereo not drawn)	-3.947
CN(CC(=O)N(C)C1CCCCC1)C1CCc2ccccc21 (stereo not drawn)	-4.106
Cc1cc(=O)c2ccccc2n1CC1CCN(C(C)C)C1 (stereo not drawn)	-7.176
CC(C)(C)C(=O)CN1Cc2ccccc2NCCC1=O	87.13
Cc1ccc(Cl)c(C(C(=O)O)N(C)Cc2cnn(C)c2)c1 (stereo not drawn)	-5.56
CCOCc1ccc(CNC2=NCCCN2)cc1.I	0.3337
CCOc1ncccc1NC(=O)c1cc(C)c(C)s1	7.979
CC(=O)NCCNC(=O)C1(Oc2cccnc2C)CCNCC1	-9.586
Cn1ccnc1CN1CCN(CC(O)c2ccc(F)c(F)c2)CC1 (stereo not drawn)	-1.464
COc1c(C(=O)N2CCC(COCc3ccccc3)C2)c(C)nn1C (stereo not drawn)	-0.4444
CC1c2cc(F)ccc2CCN1CCCS(=O)(=O)C(C)C (stereo not drawn)	-15.92
Fc1ccc(CN2CCCC(Cn3cncn3)C2)c2ncccc12 (stereo not drawn)	0.09463
O=C(NC1CC1)NC(c1cc(F)ccc1F)C1CC1 (stereo not drawn)	-0.2014
CCCS(=O)(=O)c1ccc(N2CCC(Cc3ccccc3)CC2)nn1	21.52
CO[C@H]1CCN(C(=O)c2ccc3oc(C)cc3c2)C[C@@]12CCCO2	93.08
COc1ccccc1CC(=O)N1CCC(NCc2cc[nH]c2)CC1	5.746
CCN1CCC(N2C[C@@H](C(=O)O)[C@H](c3cccc(OC)c3)C2)CC1	12.25
Cc1c(NCC(C)(C)C)cccc1C(=O)NCc1ncnn1C	-8.622
CCc1c(NCc2ccncc2)cnn1CC(C)C	-6.7
Cc1nc(C)n(CC2CCCCN2CCCS(N)(=O)=O)n1 (stereo not drawn)	-48.39
COc1ccc(OC)c(-n2cnnc2C)c1	-0.7087
CC(=O)N1CCN(C(=O)c2sccc2Br)CC1	-5.711
CCc1c(O)n(C(C)CC)c(SCC(=O)c2ccccc2)nc1=O (stereo not drawn)	125.3

SMILES	Percent Effect [%]
O=C(c1ccc(-n2cccn2)nc1)N1CCCN(c2cccnn2)CC1	2.596
Cc1cc(N2CCCN(C(=O)Cc3csc(C)n3)CC2)ccn1	-22.63
O=C(O)C(F)(F)F.O=C(c1ccco1)N1CC[C@H]2[C@H]1CC(=O)N2c1cccnc1	-20.41
COC(C(=O)N1CCN(c2cccc(Cl)c2)C(=O)C1)c1ccccc1 (stereo not drawn)	-8.872
CCNC(=O)NCc1cnn(-c2ccc(F)cc2F)c1	-2.386
CN(CCc1ccncc1)C1CCCN(Cc2noc(C3CC3)n2)C1 (stereo not drawn)	107.5
CC1CCN(c2ncc3c(n2)CN(c2ccccc2)C3=O)CC1	-3.671
Cc1noc(C(C)Nc2ccc3oc(=O)[nH]c3c2)n1 (stereo not drawn)	-7.057
c1cc(CN2C[C@@H]3OCCN(CC4CCCO4)[C@@H]3C2)co1 (stereo partly drawn)	-2.91
Cc1nc(CN2CC[C@@H](OCC3CC3)[C@@H]2Cc2cccnc2)cs1.O=C(O)C(F)(F)F.O=C(O)C(F)(F)F	96.59
COCCN1CCN(Cc2ccc(Cl)cc2)[C@H]2CS(=O)(=O)C[C@H]21	3.262
CCOCc1ccc(NCc2cnc(N3CCN(C)CC3)nc2)cc1	18.94
O=C(Cc1ccsc1)N1Cc2nc(CN3CCCCC3)oc2C1.O=C(O)C(F)(F)F	93.12
COc1ccc(-c2nnc(CNCCn3cc(C)cn3)o2)cc1	93.96
NC(=O)c1csc(C(=O)N2CCCC(n3ccnc3)C2)c1 (stereo not drawn)	4.502
Cc1nc(C)c(S(=O)(=O)NC(=O)c2ccoc2)s1	99
c1cc(CN2CCC(c3ccncc3)CC2)cc(Cn2cccn2)c1	-4.875
Cc1ncnc(NCCCN2CCCCC2CO)c1C (stereo not drawn)	93.53
CC(Cn1ccnc1)NC(=O)N(C)Cc1ccco1 (stereo not drawn)	7.542
O=C(NCC1CC1)c1cc(Cl)c2c(c1)OCCCO2	-14.68
Cc1ccc2c(c1)SCC(=O)N2Cc1noc(C2CCCO2)n1 (stereo not drawn)	109.6
CCc1cc(CN(C)C(=O)C2CC(=O)N(c3cccc(O)c3)C2)on1 (stereo not drawn)	-10.41
Nc1cnc(-c2ccc(F)cc2Cl)cn1	2.9

SMILES	Percent Effect [%]
Cc1nc(N(C)CCN(C)C)c2cnn(C)c2n1	-4.82
COc1ccc(CCNC(=O)C2CCC(Cn3cnnn3)CC2)cc1 (stereo not drawn)	-2.407
CN(Cc1ccsc1)C(=O)Nc1cccc(N2CCOC2=O)c1	1.632
CC(=O)NC1CCCN(c2ccc(C#N)cc2C(F)(F)F)C1 (stereo not drawn)	47.21
CC(NC(=O)CCc1cccc(OC2CCCC2)c1)c1nncn1C (stereo not drawn)	-2.207
CCOCC1CN(C(=O)c2ccoc2)Cc2nn(C)cc21 (stereo not drawn)	-3.903
COCCNC(=O)[C@H]1CN(c2ncccn2)C[C@H]2OCC[C@@H]12	-34.97
Cc1c[nH]c(CN2CC[C@@]3(O)CCN(C(=O)C4CCCC4)C[C@H]3C2)n1	6.79
Cc1ccc(Oc2ncccc2CNC(=O)C2COC(=O)N2)c(F)c1F (stereo not drawn)	65.92
CCC(=O)N1CCCC1c1n[nH]cc1-c1ccccc1F (stereo not drawn)	184.8
COc1cc(C(=O)NCCCc2ccccc2)on1	-0.8212
CSCCC(NC(N)=O)C(=O)NCc1c(C)nn(-c2ccccc2)c1C (stereo not drawn)	-8.181
Cc1n[nH]c(=O)c2c(NC(=O)CN3CCOCC3C)oc(C)c12 (stereo not drawn)	12.8
Cc1noc(C2CCC3(CCN(C(=O)c4sccc4C)CC3)O2)n1 (stereo not drawn)	105.9
Cn1nc(Cl)cc1C(=O)N1CCC(C(=O)c2nc3ccccc3s2)CC1	97.43
CN(Cc1ccco1)C(=O)NC(Cn1ccnc1)C(C)(C)C (stereo not drawn)	-3.966
CCOCCCNc1nc2c(s1)c(C)nn2C	6.024
COC(=O)c1cccc(-c2c[nH]c(C)n2)c1	-9.245
CN(Cc1cnc(C(C)(C)C)nc1)Cc1nc2ccc(F)cc2[nH]1	92.92
Cn1ccnc1CNc1c(F)cccc1-n1cccn1	-3.206
Cc1nn(C)c(C)c1-c1cnc(CC2CCNC2)cn1 (stereo not drawn)	90.84
CC1COCCN1C(=O)NCCn1ccnc1 (stereo not drawn)	4.662
